Our source for the growth values is PubChem BioAssay (NCI).

The panel holds about 83,000 compounds, 20% with a hit somewhere; the sample as a whole holds those more often.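 Plates (96-well) were seeded with cells, treated with compound at one concentration, and incubated for 48 hours before percent growth was determined.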 A number with no mark means an inactive call. The source made the active and inactive calls. Rule for the calls: active = growth percent below 10; inactive = the rest.

Some test systems named below: DU-145 prostate; K-562 leukemia; MALME-3M melanoma; MDA-MB-231 breast; RXF 393 renal; SF-268 CNS; SF-295 CNS; SF-539 CNS; UACC-257 melanoma; M14 melanoma; HCT-15 colon; HT29 colon; SNB-75 CNS; SNB-19 CNS; U251 CNS; PC-3 prostate; SK-MEL-5 melanoma; UACC-62 melanoma; LOX IMVI melanoma; SK-MEL-28 melanoma.
What all share (assay): NCI-60 one-dose screen, 48 h (100 = growth as untreated, 0 = no growth, -100 = all killed)
Holding throughout (settings): 10 µM unless noted

As to `Cc1ccc(/C=C/C(=O)Nc2ncc(Cc3ccc(F)cc3)s2)o1`, the growth in the experiment on DU-145 prostate is 55.6%; in the experiment with K-562 leukemia it was 20.3%; in the experiment with MALME-3M melanoma, 45.9%; with MDA-MB-231 breast, 77.7%; in the experiment on RXF 393 renal, 66.9%; with SF-268 CNS, 53.3%. Further, the growth in the experiment with SF-295 CNS is 35%; in the experiment on SF-539 CNS it was 48.2%; with UACC-257 melanoma it was 76.3%; in the experiment with M14 melanoma, 33.5%; in the experiment with HCT-15 colon, 22%; in the experiment with HT29 colon, 21.6%. The growth in the experiment with SNB-75 CNS was 52.1%; in the experiment with SNB-19 CNS it was 68.7%; with U251 CNS, 47.5%; in the experiment on PC-3 prostate, 38.4%; in the experiment with SK-MEL-5 melanoma it was 45.3%; in the experiment on UACC-62 melanoma, 31.5%. Also, the growth in the experiment with LOX IMVI melanoma is 40.6%; in the experiment with SK-MEL-28 melanoma, 59.7%.
For `C=C(C)[C@@H]1CC[C@]2(C)[C@H](CC=C3[C@@H]4CC(C)(C)CC[C@]4(CO)CC[C@]32C)[C@@]1(C)CCCN`, the growth in the experiment with DU-145 prostate is 44%; with K-562 leukemia, -47.7% (active); in the experiment on MALME-3M melanoma, -45.7% (active); with MDA-MB-231 breast, 27%; in the experiment with RXF 393 renal it was 31.6%; in the experiment with SF-268 CNS, 67.6%. For the same molecule, the growth in the experiment with SF-295 CNS was 90.6%; in the experiment with SF-539 CNS, -61.5% (active); in the experiment with UACC-257 melanoma, -85.2% (active); in the experiment on M14 melanoma, -65.5% (active); with HCT-15 colon, -71.6% (active); with HT29 colon it was -52.8% (active). Further, the growth with SNB-75 CNS is 39.7%; in the experiment with SNB-19 CNS, 79.5%; with U251 CNS it was -86.8% (active); in the experiment on PC-3 prostate, 21.3%; with SK-MEL-5 melanoma it was 55.4%; in the experiment with UACC-62 melanoma, 98.8%. Moreover, the growth is -97.2% (active) in the experiment with LOX IMVI melanoma and -88.4% (active) in the experiment with SK-MEL-28 melanoma.
For `COc1ccc(-c2n[nH]c(=O)c3nc(NC(=S)Nc4ccc(Oc5ccccc5)cc4)sc23)cc1`, the growth with DU-145 prostate was 102%; in the experiment with K-562 leukemia it was 89.3%; in the experiment on MALME-3M melanoma, 110%; in the experiment on MDA-MB-231 breast, 84%; in the experiment with RXF 393 renal it was 104%; in the experiment with SF-268 CNS it was 102%. The growth is 102% in the experiment with SF-295 CNS; 105% in the experiment on SF-539 CNS; 79.7% with UACC-257 melanoma; 88.9% in the experiment with M14 melanoma; 103% in the experiment on HCT-15 colon; 87.6% in the experiment with HT29 colon. Besides, the growth with SNB-75 CNS is 80.8%; with SNB-19 CNS it was 101%; in the experiment with U251 CNS it was 83.3%; in the experiment on PC-3 prostate, 83.8%; in the experiment with SK-MEL-5 melanoma, 99.9%; in the experiment with UACC-62 melanoma it was 95.2%. The growth in the experiment on LOX IMVI melanoma and in the experiment with SK-MEL-28 melanoma was 104% each time.
With `COc1cc(/C=C/C(=O)/C=C(O)/C=C/c2ccc(OC(=O)C34CC5CC(CC(C5)C3)C4)c(OC)c2)ccc1OC(=O)C12CC3CC(CC(C3)C1)C2`, the growth with DU-145 prostate was 113%; in the experiment with K-562 leukemia, 106%; with MALME-3M melanoma, 97%; in the experiment on MDA-MB-231 breast, 103%; in the experiment on RXF 393 renal it was 106%; with SF-268 CNS, 95.6%. Further, the growth in the experiment on SF-295 CNS is 99.2%; in the experiment on SF-539 CNS it was 95.2%; in the experiment with UACC-257 melanoma, 112%; in the experiment on M14 melanoma it was 102%; with HCT-15 colon, 99.3%; with HT29 colon, 104%. The growth was 90% with SNB-75 CNS; 101% with SNB-19 CNS; 104% with U251 CNS; 101% in the experiment with PC-3 prostate; 105% with SK-MEL-5 melanoma; 98.8% in the experiment on UACC-62 melanoma. Moreover, the growth with LOX IMVI melanoma is 95.3%; with SK-MEL-28 melanoma, 100%.
Regarding `O=C(/C=C/c1ccc(Cl)cc1)c1cccc(OCCCOc2cccc(C(=O)/C=C/c3ccc(Cl)cc3)c2)c1`, the growth was 113% in the experiment on DU-145 prostate; 88.8% in the experiment on K-562 leukemia; 109% in the experiment on MALME-3M melanoma; 110% in the experiment with MDA-MB-231 breast; 106% with RXF 393 renal; 105% with SF-268 CNS. For the same molecule, the growth in the experiment with SF-295 CNS was 100%; in the experiment with SF-539 CNS, 112%; in the experiment with UACC-257 melanoma, 98.6%; with M14 melanoma, 98.6%; in the experiment with HCT-15 colon, 90.3%; in the experiment with HT29 colon, 98.6%. For the same molecule, the growth was 91.5% with SNB-75 CNS; 99.1% in the experiment on SNB-19 CNS; 86.3% in the experiment on U251 CNS; 104% in the experiment on PC-3 prostate; 102% with SK-MEL-5 melanoma; 90% in the experiment with UACC-62 melanoma. Further, the values for the growth in the experiment on LOX IMVI melanoma and in the experiment on SK-MEL-28 melanoma were 99.1% and 102%, respectively.
In the case of `C#CCOc1cccc(-c2ncnc3cc(NC(=O)C=C)ccc23)c1`, the growth in the experiment with DU-145 prostate is 15.6%; with K-562 leukemia, 24.2%; with MALME-3M melanoma it was 60.5%; with MDA-MB-231 breast, 15.8%; in the experiment with RXF 393 renal, 30.8%; in the experiment on SF-268 CNS it was 49.6%. Also, the growth in the experiment with SF-295 CNS is 43.2%; with SF-539 CNS it was 8.33% (active); with UACC-257 melanoma, 62.5%; in the experiment on M14 melanoma it was 45.6%; in the experiment on HCT-15 colon it was 24%; in the experiment on HT29 colon, 10.8%. For the same molecule, the growth with SNB-75 CNS is 10.6%; with SNB-19 CNS, 50.6%; with U251 CNS it was 51.4%; in the experiment with PC-3 prostate it was 37.2%; in the experiment with SK-MEL-5 melanoma it was 68.5%; in the experiment on UACC-62 melanoma it was 34.6%. The growth in the experiment with LOX IMVI melanoma is 34.1%; in the experiment on SK-MEL-28 melanoma, 70.5%.
As for `O=C(CCl)NNc1nccc(Nc2ccc(S(=O)(=O)Nc3ccncc3)cc2)n1`, the growth with DU-145 prostate is 32.1%; in the experiment with K-562 leukemia, 17.6%; in the experiment with MALME-3M melanoma, 32.2%; in the experiment on MDA-MB-231 breast, 46.7%; in the experiment with RXF 393 renal, 48.2%; with SF-268 CNS it was 37.6%. Moreover, the growth in the experiment on SF-295 CNS was 67.7%; in the experiment with SF-539 CNS, 5.24% (active); in the experiment with UACC-257 melanoma, 52.1%; in the experiment on M14 melanoma, 45.2%; with HCT-15 colon, 22.2%; with HT29 colon, 27.4%. For the same molecule, the growth is 54.7% in the experiment with SNB-75 CNS; 31.1% in the experiment with SNB-19 CNS; -9.06% (active) in the experiment with U251 CNS; 56% in the experiment on PC-3 prostate; 7.95% (active) in the experiment on SK-MEL-5 melanoma; 31.4% in the experiment on UACC-62 melanoma. In addition, the results for the growth with LOX IMVI melanoma and in the experiment on SK-MEL-28 melanoma were 17.6% and 53.7%, respectively.
